The values below come from article PMC7862700, “An all-to-all approach to the identification of sequence-specific readers for epigenetic DNA modifications on cytosine”.

What all share (experiment): DAPPL (digital affinity profiling via proximity ligation, sequencing); 10 mM Tris-HCl pH 7.5, 50 mM NaCl, 1 mM DTT, 4% glycerol, room temperature, 30 min; GST-TFs on glutathione beads, 16-mer random dsDNA library, 0.1% formaldehyde crosslink after washing; high values mean tight binding
Details in all cases: protein: recombinant; tags: N-terminal GST; dsDNA, one strand shown

One experiment deals with T1, FLI1 (Homo sapiens, UniProt Q01543 1-452).
T1 sequence: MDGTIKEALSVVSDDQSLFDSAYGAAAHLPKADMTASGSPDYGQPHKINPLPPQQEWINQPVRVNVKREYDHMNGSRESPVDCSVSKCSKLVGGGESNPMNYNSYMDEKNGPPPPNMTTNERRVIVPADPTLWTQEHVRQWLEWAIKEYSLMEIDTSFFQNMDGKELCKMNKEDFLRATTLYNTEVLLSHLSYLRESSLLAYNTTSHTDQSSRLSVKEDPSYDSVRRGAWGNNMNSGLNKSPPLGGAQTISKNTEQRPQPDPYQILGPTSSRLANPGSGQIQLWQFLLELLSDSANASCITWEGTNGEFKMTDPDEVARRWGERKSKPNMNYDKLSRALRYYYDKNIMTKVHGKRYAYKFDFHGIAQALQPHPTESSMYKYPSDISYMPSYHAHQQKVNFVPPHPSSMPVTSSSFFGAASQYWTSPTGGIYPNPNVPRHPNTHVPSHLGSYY
The procedure, abridged:
(§1)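 A tag-only sample was pooled with DNA-barcoded human transcription factors that had been expressed in yeast as GST fusions and captured on glutathione beads. The pools were incubated for 30 min at room temperature with 200 nmole of a random double-stranded 16-mer DNA library in Tris/NaCl/DTT/glycerol buffer, then washed, crosslinked with 0.1% formaldehyde, proximity-ligated (BsaI/T4 ligase, 1 h, 37 °C), PCR-amplified and sequenced on an Illumina NextSeq500. Binding signal is each hexamer's read frequency for a factor divided by its frequency for the tag-only sample.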

In a further experiment the target is T2, ELK1 (Homo sapiens, UniProt P19419 1-428).
T2 sequence: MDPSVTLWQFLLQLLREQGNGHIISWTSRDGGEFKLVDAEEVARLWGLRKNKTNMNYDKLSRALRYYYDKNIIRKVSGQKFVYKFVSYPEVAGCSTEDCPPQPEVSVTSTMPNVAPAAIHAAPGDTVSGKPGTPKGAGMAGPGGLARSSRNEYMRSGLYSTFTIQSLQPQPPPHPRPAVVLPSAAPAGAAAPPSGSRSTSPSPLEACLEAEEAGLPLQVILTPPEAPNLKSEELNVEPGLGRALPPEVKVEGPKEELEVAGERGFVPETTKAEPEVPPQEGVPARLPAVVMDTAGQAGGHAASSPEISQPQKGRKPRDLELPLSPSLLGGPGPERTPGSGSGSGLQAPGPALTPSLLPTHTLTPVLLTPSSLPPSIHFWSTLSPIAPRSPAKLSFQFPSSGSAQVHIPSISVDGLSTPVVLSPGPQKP
The procedure, abridged: as §1

The next experiment addresses T3, GABPA (Homo sapiens, UniProt Q06546 1-454).
T3 sequence: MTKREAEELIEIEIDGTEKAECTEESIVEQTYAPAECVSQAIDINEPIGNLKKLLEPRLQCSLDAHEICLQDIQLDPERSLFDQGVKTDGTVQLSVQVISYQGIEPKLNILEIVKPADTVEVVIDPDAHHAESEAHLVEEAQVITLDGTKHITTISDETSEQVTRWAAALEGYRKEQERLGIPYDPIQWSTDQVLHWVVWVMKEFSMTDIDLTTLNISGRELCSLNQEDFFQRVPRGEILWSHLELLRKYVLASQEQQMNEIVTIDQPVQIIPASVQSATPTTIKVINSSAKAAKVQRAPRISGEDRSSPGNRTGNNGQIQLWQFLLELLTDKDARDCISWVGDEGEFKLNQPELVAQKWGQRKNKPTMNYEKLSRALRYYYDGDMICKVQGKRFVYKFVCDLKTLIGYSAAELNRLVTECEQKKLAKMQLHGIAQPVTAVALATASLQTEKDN
The procedure, abridged:
as §1

Another experiment concerns the target T4, ERG (Homo sapiens, UniProt P11308 1-479).
T4 sequence: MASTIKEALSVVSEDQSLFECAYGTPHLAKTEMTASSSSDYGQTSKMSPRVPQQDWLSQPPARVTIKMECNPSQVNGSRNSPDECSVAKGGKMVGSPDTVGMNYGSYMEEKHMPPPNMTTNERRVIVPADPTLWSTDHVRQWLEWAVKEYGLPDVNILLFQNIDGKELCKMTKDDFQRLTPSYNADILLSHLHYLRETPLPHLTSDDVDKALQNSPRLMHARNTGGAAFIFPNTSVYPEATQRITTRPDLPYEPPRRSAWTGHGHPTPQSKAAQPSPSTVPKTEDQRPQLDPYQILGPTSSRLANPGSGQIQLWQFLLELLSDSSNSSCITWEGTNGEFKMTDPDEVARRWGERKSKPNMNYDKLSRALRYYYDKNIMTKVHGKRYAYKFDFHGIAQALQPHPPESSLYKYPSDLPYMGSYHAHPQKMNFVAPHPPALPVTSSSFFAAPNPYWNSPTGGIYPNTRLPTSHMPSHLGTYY
A digest of the protocol:
as §1

In another experiment the target is ELF1 (Homo sapiens, UniProt P32519 1-619). The procedure, abridged: as §1
For a further experiment, the target named is T5, EHF (Homo sapiens, UniProt Q9NZC4 1-300).
T5 sequence: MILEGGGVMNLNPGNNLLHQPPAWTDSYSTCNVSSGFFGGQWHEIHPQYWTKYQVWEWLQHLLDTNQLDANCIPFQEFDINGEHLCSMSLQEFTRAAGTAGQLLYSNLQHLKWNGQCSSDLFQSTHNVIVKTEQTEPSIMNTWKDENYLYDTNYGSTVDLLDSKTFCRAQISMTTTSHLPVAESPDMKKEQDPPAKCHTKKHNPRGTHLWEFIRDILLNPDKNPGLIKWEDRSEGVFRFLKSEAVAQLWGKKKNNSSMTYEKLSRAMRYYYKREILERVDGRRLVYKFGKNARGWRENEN
A digest of the protocol: as §1

The next experiment has as its target SPI1 (Homo sapiens, UniProt P17947 1-270). A digest of the protocol:
as §1

The next experiment addresses SPIB (Homo sapiens, UniProt Q01892 1-262). The procedure, abridged:
as §1

A further experiment addresses T6, ELK3 (Homo sapiens, UniProt P41970 1-407).
T6 sequence: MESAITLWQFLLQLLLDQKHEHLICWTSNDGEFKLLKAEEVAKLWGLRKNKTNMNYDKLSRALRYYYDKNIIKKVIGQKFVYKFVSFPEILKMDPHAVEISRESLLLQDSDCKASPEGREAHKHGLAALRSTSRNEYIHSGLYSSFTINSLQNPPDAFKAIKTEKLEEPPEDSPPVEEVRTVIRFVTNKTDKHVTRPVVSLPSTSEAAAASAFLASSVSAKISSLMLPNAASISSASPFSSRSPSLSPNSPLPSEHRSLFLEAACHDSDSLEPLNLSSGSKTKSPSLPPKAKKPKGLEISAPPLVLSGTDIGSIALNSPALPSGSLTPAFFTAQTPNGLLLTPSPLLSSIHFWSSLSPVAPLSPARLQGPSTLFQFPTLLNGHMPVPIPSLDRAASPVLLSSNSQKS
A digest of the protocol:
as §1

A further experiment deals with T7, FEV (Homo sapiens, UniProt Q99581 1-238).
T7 sequence: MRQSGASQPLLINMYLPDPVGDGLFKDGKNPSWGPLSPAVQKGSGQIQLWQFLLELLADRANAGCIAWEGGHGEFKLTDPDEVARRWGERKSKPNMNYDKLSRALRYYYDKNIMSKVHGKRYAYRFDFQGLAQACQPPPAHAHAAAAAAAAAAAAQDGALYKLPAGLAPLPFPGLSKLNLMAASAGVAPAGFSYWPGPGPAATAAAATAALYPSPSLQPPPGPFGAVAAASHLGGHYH
The procedure, abridged:
as §1

For the next experiment, the target named is ETV5 (Homo sapiens, UniProt P41161 1-510). A digest of the protocol:
as §1

The next experiment addresses T8, SPIC (Homo sapiens, UniProt Q8N5J4 1-248).
T8 sequence: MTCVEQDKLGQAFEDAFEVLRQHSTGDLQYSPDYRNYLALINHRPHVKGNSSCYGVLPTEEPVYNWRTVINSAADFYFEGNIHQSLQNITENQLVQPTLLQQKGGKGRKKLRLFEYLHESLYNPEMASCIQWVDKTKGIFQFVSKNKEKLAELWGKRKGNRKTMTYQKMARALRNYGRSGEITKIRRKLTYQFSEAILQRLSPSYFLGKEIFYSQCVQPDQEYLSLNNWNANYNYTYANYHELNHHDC
The procedure, abridged: as §1

The target in the next experiment is ELF4 (Homo sapiens, UniProt Q99607 1-663). A digest of the protocol: as §1
The next experiment deals with T9, ELK4 (Homo sapiens, UniProt P28324-2 1-405).
T9 sequence: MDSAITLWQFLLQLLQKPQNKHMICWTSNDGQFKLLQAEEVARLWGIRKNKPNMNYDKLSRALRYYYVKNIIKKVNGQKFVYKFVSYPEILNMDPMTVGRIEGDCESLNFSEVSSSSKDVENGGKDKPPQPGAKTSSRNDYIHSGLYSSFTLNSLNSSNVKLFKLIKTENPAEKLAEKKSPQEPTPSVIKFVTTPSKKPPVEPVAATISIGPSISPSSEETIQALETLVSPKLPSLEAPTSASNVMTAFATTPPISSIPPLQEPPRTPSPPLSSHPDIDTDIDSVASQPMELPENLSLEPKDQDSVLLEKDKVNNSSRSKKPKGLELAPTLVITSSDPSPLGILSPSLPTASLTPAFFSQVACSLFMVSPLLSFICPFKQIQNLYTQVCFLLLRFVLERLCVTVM
A digest of the protocol:
as §1

A further experiment concerns the target T10, ETV2 (Homo sapiens, UniProt O00321 1-342).
T10 sequence: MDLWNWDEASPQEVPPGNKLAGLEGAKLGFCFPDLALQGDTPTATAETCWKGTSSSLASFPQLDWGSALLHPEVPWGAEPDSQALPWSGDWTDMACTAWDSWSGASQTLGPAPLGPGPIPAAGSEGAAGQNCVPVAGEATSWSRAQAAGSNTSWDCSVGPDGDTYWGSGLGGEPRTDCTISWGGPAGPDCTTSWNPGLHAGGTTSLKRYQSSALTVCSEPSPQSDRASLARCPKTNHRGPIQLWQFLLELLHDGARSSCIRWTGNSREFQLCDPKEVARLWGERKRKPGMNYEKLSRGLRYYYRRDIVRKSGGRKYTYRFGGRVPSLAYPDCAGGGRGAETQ
The procedure, abridged:
as §1

In the next experiment the target is T11, ELF3 (Homo sapiens, UniProt P78545 1-371).
T11 sequence: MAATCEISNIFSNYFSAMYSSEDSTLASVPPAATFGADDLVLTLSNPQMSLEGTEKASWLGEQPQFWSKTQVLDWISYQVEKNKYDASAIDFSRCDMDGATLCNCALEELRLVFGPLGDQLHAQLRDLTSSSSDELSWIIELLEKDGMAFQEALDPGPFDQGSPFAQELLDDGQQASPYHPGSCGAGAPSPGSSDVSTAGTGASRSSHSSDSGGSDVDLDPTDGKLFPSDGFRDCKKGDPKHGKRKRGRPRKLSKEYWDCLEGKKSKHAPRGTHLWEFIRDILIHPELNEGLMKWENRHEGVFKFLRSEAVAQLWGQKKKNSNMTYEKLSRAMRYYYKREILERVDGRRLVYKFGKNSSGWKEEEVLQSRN
A digest of the protocol:
as §1

In a further experiment the target is ETV1 (Homo sapiens, UniProt P50549 1-477). A digest of the protocol: as §1
Sequence of ETV1 (P50549 whole entry): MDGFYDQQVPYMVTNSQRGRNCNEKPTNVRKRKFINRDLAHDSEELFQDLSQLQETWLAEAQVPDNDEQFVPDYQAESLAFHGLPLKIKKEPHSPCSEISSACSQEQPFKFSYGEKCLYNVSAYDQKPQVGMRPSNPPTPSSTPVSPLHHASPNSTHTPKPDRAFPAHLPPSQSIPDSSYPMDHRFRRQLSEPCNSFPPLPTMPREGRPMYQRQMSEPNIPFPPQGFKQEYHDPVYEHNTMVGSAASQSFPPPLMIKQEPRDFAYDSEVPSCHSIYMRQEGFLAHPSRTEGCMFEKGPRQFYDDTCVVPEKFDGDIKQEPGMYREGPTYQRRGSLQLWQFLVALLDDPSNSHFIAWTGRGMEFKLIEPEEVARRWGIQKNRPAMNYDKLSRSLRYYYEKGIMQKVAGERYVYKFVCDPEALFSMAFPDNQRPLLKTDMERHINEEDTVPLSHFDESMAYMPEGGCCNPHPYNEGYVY

Sequence of SPIB (Q01892 whole entry): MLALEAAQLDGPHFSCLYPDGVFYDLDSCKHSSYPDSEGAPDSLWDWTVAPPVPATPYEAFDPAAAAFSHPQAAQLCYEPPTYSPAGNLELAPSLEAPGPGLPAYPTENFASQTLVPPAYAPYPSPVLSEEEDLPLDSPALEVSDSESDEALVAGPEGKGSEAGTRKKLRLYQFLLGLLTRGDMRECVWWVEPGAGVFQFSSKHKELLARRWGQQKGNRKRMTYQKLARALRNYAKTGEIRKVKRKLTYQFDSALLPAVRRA
Sequence of ETV5 (P41161 whole entry): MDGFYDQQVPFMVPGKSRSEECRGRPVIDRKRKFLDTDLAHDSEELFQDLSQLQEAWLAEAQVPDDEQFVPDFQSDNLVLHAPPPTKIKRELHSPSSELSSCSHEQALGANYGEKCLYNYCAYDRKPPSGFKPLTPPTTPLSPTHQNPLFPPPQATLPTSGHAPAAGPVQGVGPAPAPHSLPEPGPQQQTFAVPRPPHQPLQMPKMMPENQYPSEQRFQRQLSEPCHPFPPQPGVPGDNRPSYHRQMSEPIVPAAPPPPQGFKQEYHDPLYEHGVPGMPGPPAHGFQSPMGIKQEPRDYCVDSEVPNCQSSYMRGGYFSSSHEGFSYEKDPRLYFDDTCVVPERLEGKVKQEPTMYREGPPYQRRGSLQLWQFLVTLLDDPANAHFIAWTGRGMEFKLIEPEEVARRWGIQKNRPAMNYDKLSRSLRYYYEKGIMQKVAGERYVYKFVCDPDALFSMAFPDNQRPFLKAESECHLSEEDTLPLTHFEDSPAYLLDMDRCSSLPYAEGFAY
Sequence of ELF1 (P32519 whole entry): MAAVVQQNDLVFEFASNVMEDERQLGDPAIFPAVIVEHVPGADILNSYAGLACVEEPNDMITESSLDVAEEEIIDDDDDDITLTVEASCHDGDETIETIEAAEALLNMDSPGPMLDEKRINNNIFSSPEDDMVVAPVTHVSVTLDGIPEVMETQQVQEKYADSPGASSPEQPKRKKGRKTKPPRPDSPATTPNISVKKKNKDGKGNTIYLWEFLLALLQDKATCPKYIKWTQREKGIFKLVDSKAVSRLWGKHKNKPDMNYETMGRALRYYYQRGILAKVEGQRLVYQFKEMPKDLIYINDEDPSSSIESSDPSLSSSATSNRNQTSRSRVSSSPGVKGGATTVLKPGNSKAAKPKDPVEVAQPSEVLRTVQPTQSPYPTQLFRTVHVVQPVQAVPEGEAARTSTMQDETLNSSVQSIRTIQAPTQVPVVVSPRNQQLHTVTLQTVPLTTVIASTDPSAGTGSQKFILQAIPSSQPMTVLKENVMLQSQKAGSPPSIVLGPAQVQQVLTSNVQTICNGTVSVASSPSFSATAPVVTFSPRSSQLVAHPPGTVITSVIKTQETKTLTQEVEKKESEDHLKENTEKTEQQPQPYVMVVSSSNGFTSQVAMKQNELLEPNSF
Sequence of ELF4 (Q99607 whole entry): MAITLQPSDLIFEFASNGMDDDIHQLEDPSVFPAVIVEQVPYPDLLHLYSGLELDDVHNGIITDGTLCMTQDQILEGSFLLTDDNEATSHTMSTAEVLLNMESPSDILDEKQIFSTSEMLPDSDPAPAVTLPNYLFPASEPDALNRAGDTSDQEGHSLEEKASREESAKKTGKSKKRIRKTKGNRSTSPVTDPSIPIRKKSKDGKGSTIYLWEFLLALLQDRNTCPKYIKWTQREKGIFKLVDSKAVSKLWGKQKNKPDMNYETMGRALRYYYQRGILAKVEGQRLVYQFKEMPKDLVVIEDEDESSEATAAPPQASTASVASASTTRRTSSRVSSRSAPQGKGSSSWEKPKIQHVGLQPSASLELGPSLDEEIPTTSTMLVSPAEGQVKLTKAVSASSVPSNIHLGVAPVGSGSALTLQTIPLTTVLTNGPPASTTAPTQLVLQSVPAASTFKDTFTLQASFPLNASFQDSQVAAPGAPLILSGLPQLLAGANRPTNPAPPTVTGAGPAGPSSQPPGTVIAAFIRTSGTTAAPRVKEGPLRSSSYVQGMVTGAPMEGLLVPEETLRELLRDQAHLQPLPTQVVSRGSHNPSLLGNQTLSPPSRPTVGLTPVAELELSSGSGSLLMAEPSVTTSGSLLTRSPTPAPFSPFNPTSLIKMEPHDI

On to TGAACC, for which the binding signal with FLI1 was 1.17 fold enrichment (6-mer frequency, TF over GST control); in the experiment with ELK1, 1.25 fold enrichment (6-mer frequency, TF over GST control); with GABPA, 1.17 fold enrichment (6-mer frequency, TF over GST control); in the experiment with ERG it was 1.1 fold enrichment (6-mer frequency, TF over GST control); in the experiment with ELF1, 1.15 fold enrichment (6-mer frequency, TF over GST control); with EHF, 1.16 fold enrichment (6-mer frequency, TF over GST control). The binding signal with SPI1 is 1.15 fold enrichment (6-mer frequency, TF over GST control); with SPIB, 1.15 fold enrichment (6-mer frequency, TF over GST control); in the experiment with ELK3, 1.12 fold enrichment (6-mer frequency, TF over GST control); with FEV, 1.12 fold enrichment (6-mer frequency, TF over GST control); in the experiment with ETV5, 1.21 fold enrichment (6-mer frequency, TF over GST control); with SPIC it was 1.1 fold enrichment (6-mer frequency, TF over GST control). Moreover, the binding signal in the experiment with ELF4 was 1.15 fold enrichment (6-mer frequency, TF over GST control); with ELK4, 1.19 fold enrichment (6-mer frequency, TF over GST control); with ETV2, 1.01 fold enrichment (6-mer frequency, TF over GST control); in the experiment with ELF3 it was 1.12 fold enrichment (6-mer frequency, TF over GST control); with ETV1, 1.2 fold enrichment (6-mer frequency, TF over GST control).
Regarding ACTGCA, the binding signal with FLI1 was 1.1 fold enrichment (6-mer frequency, TF over GST control); with ELK1 it was 1.17 fold enrichment (6-mer frequency, TF over GST control); with GABPA, 1.05 fold enrichment (6-mer frequency, TF over GST control); with ERG, 1.09 fold enrichment (6-mer frequency, TF over GST control); in the experiment with ELF1, 1.19 fold enrichment (6-mer frequency, TF over GST control); with EHF, 1.12 fold enrichment (6-mer frequency, TF over GST control). The binding signal with SPI1 was 1.27 fold enrichment (6-mer frequency, TF over GST control); with SPIB it was 1.15 fold enrichment (6-mer frequency, TF over GST control); with ELK3, 1.11 fold enrichment (6-mer frequency, TF over GST control); with FEV, 1.18 fold enrichment (6-mer frequency, TF over GST control); in the experiment with ETV5, 1.2 fold enrichment (6-mer frequency, TF over GST control); with SPIC it was 1.34 fold enrichment (6-mer frequency, TF over GST control). In addition, the binding signal with ELF4 is 1.09 fold enrichment (6-mer frequency, TF over GST control); with ELK4 it was 1.25 fold enrichment (6-mer frequency, TF over GST control); with ETV2, 1 fold enrichment (6-mer frequency, TF over GST control); with ELF3 it was 1.08 fold enrichment (6-mer frequency, TF over GST control); with ETV1 it was 1.01 fold enrichment (6-mer frequency, TF over GST control).
